# Assays:
# Assay in all cases: DAPPL (digital affinity profiling via proximity ligation, sequencing); 10 mM Tris-HCl pH 7.5, 50 mM NaCl, 1 mM DTT, 4% glycerol, room temperature, 30 min; GST-TFs on glutathione beads, 16-mer random dsDNA library, 0.1% formaldehyde crosslink after washing; high values mean tight binding
# FLI1 = target: T1, FLI1 (Homo sapiens, UniProt Q01543 1-452); conditions: protein: recombinant; tags: N-terminal GST; dsDNA, one strand shown
# T1 sequence: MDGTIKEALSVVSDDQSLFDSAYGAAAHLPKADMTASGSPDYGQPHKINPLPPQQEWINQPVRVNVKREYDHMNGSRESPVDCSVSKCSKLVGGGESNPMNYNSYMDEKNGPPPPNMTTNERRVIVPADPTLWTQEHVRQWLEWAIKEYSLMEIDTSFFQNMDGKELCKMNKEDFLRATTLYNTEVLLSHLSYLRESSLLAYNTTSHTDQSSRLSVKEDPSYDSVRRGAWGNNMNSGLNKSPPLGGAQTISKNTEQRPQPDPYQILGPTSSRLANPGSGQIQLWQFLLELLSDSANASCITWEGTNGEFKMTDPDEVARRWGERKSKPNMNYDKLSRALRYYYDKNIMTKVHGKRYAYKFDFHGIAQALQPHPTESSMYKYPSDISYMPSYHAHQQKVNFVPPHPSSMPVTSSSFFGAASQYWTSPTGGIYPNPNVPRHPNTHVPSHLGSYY
# How it was run: (§1)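 In yeast, human transcription factors were expressed with a GST fusion, then pulled down on glutathione beads and given DNA barcodes. Pooled with a tag-only sample, they were exposed to 200 nmole of a 16-mer random double-stranded DNA library (Tris/NaCl/DTT/glycerol buffer, room temperature, 30 min), washed, crosslinked with 0.1% formaldehyde, proximity-ligated using BsaI/T4 ligase for 1 h at 37 °C, PCR-amplified and read on an Illumina NextSeq500. Each hexamer's frequency of reads for a factor, divided by the matching frequency for the tag-only sample, gives the binding signal.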
# ELK1 = target: T2, ELK1 (Homo sapiens, UniProt P19419 1-428); conditions: protein: recombinant; tags: N-terminal GST; dsDNA, one strand shown
# T2 sequence: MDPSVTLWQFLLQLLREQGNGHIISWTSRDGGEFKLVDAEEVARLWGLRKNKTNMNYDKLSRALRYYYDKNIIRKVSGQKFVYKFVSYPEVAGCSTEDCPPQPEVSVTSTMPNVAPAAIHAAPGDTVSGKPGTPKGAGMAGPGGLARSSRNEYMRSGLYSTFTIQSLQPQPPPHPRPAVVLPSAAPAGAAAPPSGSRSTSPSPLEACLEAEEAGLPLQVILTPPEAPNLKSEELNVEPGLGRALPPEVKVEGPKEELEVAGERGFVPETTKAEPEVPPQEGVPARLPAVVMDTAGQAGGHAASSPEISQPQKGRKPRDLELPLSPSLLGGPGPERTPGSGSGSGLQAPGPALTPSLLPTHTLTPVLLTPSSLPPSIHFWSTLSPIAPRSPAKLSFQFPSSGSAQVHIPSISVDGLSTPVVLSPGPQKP
# How it was run: as §1
# GABPA = target: T3, GABPA (Homo sapiens, UniProt Q06546 1-454); conditions: protein: recombinant; tags: N-terminal GST; dsDNA, one strand shown
# T3 sequence: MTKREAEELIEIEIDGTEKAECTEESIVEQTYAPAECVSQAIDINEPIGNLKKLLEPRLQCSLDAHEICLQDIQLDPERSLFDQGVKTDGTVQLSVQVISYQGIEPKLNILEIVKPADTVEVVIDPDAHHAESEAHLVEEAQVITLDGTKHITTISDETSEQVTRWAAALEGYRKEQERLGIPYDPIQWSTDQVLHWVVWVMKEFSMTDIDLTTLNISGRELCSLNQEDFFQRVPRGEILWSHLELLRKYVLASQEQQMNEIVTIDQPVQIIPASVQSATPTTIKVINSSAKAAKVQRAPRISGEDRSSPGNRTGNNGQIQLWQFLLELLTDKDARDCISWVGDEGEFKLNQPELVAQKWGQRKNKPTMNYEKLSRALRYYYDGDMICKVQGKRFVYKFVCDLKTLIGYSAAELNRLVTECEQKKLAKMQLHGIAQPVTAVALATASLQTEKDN
# How it was run: as §1
# ERG = target: T4, ERG (Homo sapiens, UniProt P11308 1-479); conditions: protein: recombinant; tags: N-terminal GST; dsDNA, one strand shown
# T4 sequence: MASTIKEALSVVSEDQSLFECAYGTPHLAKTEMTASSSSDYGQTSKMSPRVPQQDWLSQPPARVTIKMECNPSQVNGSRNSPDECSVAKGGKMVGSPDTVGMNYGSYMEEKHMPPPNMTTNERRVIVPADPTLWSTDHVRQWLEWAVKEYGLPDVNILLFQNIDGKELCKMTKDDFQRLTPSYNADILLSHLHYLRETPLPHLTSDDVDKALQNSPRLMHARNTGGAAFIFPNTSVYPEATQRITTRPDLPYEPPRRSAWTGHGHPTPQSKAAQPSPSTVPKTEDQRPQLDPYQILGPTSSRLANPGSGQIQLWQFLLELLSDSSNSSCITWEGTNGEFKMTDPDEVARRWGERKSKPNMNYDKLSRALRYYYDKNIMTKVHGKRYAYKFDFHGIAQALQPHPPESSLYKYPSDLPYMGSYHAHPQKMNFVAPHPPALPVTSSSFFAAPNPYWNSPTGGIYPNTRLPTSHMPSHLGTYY
# How it was run: as §1
# ELF1 = ELF1 (Homo sapiens, UniProt P32519 1-619); conditions: protein: recombinant; tags: N-terminal GST; dsDNA, one strand shown
# How it was run: as §1
# EHF = target: T5, EHF (Homo sapiens, UniProt Q9NZC4 1-300); conditions: protein: recombinant; tags: N-terminal GST; dsDNA, one strand shown
# T5 sequence: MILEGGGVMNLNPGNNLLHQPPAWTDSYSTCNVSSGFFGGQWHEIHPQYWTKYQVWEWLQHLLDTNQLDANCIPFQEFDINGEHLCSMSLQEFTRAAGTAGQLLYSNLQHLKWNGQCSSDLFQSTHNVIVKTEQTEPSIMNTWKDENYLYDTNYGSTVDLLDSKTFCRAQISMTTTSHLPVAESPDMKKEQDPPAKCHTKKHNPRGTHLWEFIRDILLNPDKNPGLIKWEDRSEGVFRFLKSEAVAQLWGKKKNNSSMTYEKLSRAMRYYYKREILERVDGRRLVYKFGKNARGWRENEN
# How it was run: as §1
# SPI1 = SPI1 (Homo sapiens, UniProt P17947 1-270); conditions: protein: recombinant; tags: N-terminal GST; dsDNA, one strand shown
# How it was run: as §1
# SPIB = SPIB (Homo sapiens, UniProt Q01892 1-262); conditions: protein: recombinant; tags: N-terminal GST; dsDNA, one strand shown
# How it was run: as §1
# ELK3 = target: T6, ELK3 (Homo sapiens, UniProt P41970 1-407); conditions: protein: recombinant; tags: N-terminal GST; dsDNA, one strand shown
# T6 sequence: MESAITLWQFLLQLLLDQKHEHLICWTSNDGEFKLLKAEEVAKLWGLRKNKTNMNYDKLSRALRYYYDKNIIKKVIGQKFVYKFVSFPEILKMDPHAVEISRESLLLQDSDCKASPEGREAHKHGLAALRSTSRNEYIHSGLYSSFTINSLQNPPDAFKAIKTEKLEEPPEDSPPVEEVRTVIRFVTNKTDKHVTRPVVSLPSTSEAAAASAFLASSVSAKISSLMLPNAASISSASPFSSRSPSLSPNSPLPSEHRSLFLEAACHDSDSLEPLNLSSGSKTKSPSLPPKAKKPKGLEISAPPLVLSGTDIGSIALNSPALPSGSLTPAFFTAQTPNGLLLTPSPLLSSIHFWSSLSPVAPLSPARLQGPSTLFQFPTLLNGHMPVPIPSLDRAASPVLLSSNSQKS
# How it was run: as §1
# FEV = target: T7, FEV (Homo sapiens, UniProt Q99581 1-238); conditions: protein: recombinant; tags: N-terminal GST; dsDNA, one strand shown
# T7 sequence: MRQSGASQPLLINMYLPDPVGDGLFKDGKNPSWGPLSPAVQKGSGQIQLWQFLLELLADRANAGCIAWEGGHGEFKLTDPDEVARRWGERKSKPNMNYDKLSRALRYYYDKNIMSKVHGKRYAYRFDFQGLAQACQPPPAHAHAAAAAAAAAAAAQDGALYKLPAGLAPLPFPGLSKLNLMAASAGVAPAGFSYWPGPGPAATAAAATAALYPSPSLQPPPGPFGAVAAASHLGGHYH
# How it was run: as §1
# ETV5 = ETV5 (Homo sapiens, UniProt P41161 1-510); conditions: protein: recombinant; tags: N-terminal GST; dsDNA, one strand shown
# How it was run: as §1
# HSF1 = HSF1 (Homo sapiens, UniProt Q00613 1-529); conditions: protein: recombinant; tags: N-terminal GST; chain copies: 3; dsDNA, one strand shown
# How it was run: as §1
# SPIC = target: T8, SPIC (Homo sapiens, UniProt Q8N5J4 1-248); conditions: protein: recombinant; tags: N-terminal GST; dsDNA, one strand shown
# T8 sequence: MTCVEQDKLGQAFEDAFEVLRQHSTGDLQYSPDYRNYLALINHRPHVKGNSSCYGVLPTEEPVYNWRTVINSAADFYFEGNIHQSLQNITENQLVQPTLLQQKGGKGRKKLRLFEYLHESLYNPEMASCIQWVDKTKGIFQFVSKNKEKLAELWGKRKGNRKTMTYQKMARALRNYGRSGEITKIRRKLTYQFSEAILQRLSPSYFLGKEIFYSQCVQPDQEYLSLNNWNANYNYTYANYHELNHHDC
# How it was run: as §1
# ELF4 = ELF4 (Homo sapiens, UniProt Q99607 1-663); conditions: protein: recombinant; tags: N-terminal GST; dsDNA, one strand shown
# How it was run: as §1
# ELK4 = target: T9, ELK4 (Homo sapiens, UniProt P28324-2 1-405); conditions: protein: recombinant; tags: N-terminal GST; dsDNA, one strand shown
# T9 sequence: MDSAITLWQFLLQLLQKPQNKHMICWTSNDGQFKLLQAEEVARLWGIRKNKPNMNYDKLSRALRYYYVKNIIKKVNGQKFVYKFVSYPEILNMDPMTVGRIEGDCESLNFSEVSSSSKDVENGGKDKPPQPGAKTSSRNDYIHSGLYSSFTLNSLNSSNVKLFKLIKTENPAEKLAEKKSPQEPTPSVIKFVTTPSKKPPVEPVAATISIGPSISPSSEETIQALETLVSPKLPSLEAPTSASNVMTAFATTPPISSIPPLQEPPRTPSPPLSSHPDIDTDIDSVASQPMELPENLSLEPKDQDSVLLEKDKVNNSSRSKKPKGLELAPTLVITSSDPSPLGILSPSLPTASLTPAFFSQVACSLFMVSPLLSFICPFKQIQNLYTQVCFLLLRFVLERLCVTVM
# How it was run: as §1
# ETV2 = target: T10, ETV2 (Homo sapiens, UniProt O00321 1-342); conditions: protein: recombinant; tags: N-terminal GST; dsDNA, one strand shown
# T10 sequence: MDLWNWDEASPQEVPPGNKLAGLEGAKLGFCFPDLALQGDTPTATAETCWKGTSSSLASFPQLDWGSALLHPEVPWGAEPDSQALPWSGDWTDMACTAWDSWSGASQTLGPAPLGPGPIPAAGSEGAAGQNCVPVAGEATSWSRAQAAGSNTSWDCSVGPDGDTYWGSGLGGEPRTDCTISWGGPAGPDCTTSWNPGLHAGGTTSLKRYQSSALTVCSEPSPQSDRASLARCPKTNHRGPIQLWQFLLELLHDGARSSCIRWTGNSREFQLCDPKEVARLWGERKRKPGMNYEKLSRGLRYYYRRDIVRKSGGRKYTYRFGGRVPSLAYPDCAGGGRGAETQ
# How it was run: as §1
# ELF3 = target: T11, ELF3 (Homo sapiens, UniProt P78545 1-371); conditions: protein: recombinant; tags: N-terminal GST; dsDNA, one strand shown
# T11 sequence: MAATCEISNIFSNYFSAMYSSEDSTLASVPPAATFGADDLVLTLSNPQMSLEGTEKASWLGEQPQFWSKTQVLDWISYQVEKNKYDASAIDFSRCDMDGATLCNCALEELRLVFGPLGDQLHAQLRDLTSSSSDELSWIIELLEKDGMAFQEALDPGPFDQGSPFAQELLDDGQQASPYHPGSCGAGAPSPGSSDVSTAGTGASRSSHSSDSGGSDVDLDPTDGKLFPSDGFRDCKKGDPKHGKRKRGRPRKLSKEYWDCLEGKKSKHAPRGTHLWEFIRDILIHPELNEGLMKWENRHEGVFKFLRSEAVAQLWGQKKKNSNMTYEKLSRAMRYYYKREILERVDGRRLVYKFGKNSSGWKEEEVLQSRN
# How it was run: as §1
# CRX = CRX (Homo sapiens, UniProt O43186 1-299); conditions: protein: recombinant; tags: N-terminal GST; dsDNA, one strand shown
# How it was run: as §1
# ETV1 = ETV1 (Homo sapiens, UniProt P50549 1-477); conditions: protein: recombinant; tags: N-terminal GST; dsDNA, one strand shown
# How it was run: as §1
# SPIB, sequence (Q01892 whole entry): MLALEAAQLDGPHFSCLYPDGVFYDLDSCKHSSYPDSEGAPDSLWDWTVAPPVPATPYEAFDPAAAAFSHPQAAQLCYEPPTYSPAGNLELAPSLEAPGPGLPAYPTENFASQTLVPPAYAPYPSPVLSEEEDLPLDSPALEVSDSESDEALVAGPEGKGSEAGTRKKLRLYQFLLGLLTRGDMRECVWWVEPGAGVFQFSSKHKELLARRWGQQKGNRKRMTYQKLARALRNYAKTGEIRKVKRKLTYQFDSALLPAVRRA
# ELF1, sequence (P32519 whole entry): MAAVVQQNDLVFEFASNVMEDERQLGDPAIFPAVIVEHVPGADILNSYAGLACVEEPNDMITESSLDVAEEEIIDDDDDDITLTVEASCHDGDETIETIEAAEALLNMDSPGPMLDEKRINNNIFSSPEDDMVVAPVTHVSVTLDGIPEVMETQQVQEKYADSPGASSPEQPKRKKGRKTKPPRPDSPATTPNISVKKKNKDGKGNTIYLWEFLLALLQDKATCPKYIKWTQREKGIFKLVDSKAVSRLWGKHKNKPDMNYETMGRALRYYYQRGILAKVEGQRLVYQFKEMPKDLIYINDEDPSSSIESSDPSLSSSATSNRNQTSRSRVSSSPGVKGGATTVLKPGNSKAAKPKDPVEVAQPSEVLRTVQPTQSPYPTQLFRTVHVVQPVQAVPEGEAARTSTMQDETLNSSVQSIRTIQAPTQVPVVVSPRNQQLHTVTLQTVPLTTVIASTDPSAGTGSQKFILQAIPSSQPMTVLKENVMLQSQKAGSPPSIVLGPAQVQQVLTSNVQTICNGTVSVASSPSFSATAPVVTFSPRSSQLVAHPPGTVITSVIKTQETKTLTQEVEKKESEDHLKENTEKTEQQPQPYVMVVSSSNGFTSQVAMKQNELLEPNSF
# ETV1, sequence (P50549 whole entry): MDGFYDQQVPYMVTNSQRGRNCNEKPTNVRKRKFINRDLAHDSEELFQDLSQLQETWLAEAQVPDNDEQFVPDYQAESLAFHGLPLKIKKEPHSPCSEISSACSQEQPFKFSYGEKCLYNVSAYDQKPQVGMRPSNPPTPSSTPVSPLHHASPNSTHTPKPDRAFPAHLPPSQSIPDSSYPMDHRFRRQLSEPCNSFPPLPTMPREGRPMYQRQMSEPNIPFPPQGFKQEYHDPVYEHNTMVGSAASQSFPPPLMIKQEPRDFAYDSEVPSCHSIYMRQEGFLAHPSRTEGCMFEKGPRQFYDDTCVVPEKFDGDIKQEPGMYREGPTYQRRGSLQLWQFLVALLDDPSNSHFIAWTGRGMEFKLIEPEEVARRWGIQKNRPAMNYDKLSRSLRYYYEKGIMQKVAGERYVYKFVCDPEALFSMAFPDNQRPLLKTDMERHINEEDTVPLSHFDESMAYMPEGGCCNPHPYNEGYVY
# ELF4, sequence (Q99607 whole entry): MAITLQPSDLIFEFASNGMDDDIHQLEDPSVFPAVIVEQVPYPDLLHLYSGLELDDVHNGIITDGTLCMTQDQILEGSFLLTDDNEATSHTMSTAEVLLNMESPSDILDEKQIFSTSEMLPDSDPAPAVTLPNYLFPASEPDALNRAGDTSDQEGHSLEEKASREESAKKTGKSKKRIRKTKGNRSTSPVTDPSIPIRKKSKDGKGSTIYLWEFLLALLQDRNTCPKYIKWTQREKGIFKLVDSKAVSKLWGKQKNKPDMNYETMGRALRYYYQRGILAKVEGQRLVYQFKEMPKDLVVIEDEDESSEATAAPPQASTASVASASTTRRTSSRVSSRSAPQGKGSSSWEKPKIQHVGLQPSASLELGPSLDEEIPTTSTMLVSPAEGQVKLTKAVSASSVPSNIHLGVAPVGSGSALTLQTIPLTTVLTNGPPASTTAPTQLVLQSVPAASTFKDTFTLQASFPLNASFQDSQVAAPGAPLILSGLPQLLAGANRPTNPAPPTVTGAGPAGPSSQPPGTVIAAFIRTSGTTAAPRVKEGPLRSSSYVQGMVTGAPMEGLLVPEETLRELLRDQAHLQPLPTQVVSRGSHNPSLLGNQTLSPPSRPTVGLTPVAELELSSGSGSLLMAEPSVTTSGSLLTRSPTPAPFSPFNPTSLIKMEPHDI
# HSF1, sequence (Q00613 whole entry): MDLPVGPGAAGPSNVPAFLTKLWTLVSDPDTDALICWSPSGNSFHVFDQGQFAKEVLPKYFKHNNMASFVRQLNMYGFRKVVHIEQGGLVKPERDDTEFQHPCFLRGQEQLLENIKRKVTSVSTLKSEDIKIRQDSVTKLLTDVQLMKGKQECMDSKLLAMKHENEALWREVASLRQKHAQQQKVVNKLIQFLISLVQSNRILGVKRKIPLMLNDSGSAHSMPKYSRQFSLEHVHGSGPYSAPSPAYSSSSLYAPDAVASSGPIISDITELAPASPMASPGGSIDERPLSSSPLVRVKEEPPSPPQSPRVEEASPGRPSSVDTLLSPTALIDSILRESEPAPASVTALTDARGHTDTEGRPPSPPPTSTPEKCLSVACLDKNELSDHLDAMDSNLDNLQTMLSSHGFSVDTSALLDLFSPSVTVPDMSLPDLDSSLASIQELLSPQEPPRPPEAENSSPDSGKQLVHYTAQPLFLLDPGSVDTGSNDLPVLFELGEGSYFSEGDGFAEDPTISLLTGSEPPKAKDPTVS
# ETV5, sequence (P41161 whole entry): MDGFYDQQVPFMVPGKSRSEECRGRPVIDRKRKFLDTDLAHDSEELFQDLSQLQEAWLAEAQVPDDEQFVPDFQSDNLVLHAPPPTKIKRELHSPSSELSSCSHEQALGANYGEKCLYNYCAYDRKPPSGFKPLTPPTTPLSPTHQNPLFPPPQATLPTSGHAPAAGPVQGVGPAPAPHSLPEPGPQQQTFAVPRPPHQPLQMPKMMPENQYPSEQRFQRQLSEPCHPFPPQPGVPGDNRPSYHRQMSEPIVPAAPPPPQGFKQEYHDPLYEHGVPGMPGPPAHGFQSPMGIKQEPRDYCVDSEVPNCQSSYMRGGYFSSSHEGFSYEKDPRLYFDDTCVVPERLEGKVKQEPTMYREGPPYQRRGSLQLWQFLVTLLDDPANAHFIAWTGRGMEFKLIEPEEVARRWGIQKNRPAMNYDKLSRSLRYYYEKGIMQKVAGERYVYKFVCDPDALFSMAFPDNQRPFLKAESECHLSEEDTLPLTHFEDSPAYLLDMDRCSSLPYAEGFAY
# CRX, sequence (O43186 whole entry): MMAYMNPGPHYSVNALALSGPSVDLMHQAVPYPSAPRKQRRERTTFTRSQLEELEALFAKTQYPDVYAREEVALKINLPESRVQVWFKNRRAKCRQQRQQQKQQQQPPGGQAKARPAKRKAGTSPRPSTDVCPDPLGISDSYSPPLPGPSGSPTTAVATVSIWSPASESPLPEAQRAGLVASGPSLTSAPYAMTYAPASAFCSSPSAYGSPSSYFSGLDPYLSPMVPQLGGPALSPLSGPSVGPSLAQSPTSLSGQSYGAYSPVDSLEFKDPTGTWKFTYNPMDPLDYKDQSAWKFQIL
sequence,measurement,setting,value
CTTGCC,binding signal,FLI1,"1.29 fold enrichment (6-mer frequency, TF over GST control)"
same,binding signal,ELK1,"1.17 fold enrichment (6-mer frequency, TF over GST control)"
same,binding signal,GABPA,"1.3 fold enrichment (6-mer frequency, TF over GST control)"
same,binding signal,ERG,"1.24 fold enrichment (6-mer frequency, TF over GST control)"
same,binding signal,ELF1,"1.29 fold enrichment (6-mer frequency, TF over GST control)"
same,binding signal,EHF,"1.33 fold enrichment (6-mer frequency, TF over GST control)"
same,binding signal,SPI1,"1.38 fold enrichment (6-mer frequency, TF over GST control)"
same,binding signal,SPIB,"1.22 fold enrichment (6-mer frequency, TF over GST control)"
same,binding signal,ELK3,"1.3 fold enrichment (6-mer frequency, TF over GST control)"
same,binding signal,FEV,"1.29 fold enrichment (6-mer frequency, TF over GST control)"
same,binding signal,ETV5,"1.17 fold enrichment (6-mer frequency, TF over GST control)"
same,binding signal,HSF1,"1.1 fold enrichment (6-mer frequency, TF over GST control)"
same,binding signal,SPIC,"1.66 fold enrichment (6-mer frequency, TF over GST control)"
same,binding signal,ELF4,"1.26 fold enrichment (6-mer frequency, TF over GST control)"
same,binding signal,ELK4,"1.17 fold enrichment (6-mer frequency, TF over GST control)"
same,binding signal,ETV2,"1.24 fold enrichment (6-mer frequency, TF over GST control)"
same,binding signal,ELF3,"1.43 fold enrichment (6-mer frequency, TF over GST control)"
same,binding signal,CRX,"1.1 fold enrichment (6-mer frequency, TF over GST control)"
same,binding signal,ETV1,"1.25 fold enrichment (6-mer frequency, TF over GST control)"
